Measurements: PubChem BioAssay

target: Torsin-1A-interacting protein 1 (Homo sapiens) (UniProt Q5JTV8); assay: LAP1 binders from COS7 cell lysate, primary screen, small-molecule microarray, 635/667 nm fluorescence (AID 1116); settings: COS7-hLAP1 lysate binding, 635 nm fluorescence, higher = more signal
Sequence (Q5JTV8 whole entry, looked up): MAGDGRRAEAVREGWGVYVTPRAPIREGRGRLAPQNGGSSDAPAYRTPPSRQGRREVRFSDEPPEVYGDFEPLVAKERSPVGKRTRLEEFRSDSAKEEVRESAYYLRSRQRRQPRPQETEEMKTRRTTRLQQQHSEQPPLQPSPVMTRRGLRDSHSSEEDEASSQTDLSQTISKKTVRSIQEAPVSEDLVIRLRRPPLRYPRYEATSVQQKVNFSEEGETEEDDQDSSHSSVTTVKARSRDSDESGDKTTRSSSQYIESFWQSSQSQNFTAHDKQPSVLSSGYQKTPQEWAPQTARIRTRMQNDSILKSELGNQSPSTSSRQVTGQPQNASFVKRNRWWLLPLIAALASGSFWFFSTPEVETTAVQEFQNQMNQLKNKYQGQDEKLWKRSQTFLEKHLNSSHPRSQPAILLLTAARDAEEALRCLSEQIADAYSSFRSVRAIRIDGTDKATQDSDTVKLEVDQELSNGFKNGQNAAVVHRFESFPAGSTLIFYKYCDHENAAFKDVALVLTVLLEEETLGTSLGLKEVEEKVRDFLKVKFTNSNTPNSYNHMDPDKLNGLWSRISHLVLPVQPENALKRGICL

With `CC[C@H]1C2=C3C(CC[C@H]4C(OCc5ccc(F)cc5C(F)(F)F)OC[C@](C)([C@@H]34)N(C(=O)OC(C)(C)C)C2)C(COC(C)=O)C1COC(C)=O` (stereo not given in full) as the compound, how does the composite z-score read?
The composite z-score was 0.0366.

For `[N-]=[N+]=NCc1ccccc1[C@H]1OC(c2ccc(OCCCO)cc2)=N[C@@]1(CCS(=O)(=O)c1ccccc1)C(=O)NCCN1CCOCC1`, which composite z-score is on record?
The composite z-score was 1.06.

How did the composite z-score turn out when `C=C(CCCC)/C(=C/C[C@@H](OC(C)=O)c1ccc(OCCO)cc1)c1cc(C(=O)OC)ccc1OC` was run?
The composite z-score was 1.17.

Which composite z-score does the source give for `O=C1C2C=CC(C(O)c3ccccn3)N(Nc3ccc([N+](=O)[O-])cc3)C2C(=O)N1c1ccccc1` (stereo not given) here?
Its composite z-score is 0.958.

`CCN1C(=O)C2CC(=O)C3C(CN(S(=O)(=O)c4ccc(C)cc4)C3c3ccc(C)cc3)C2C1=O` (stereo not given) was tested. Which composite z-score did it give?
Its composite z-score is 1.08.

Which composite z-score does the source give for `COC(=O)C1=CC(CCCO)=CC(c2ccc(CN3CCCC3)cc2)N(C)C=C1C(=O)OC` (stereo not given) here?
The composite z-score was 1.66.

Which composite z-score does the source give for `CCOC(=O)C[C@H]1[C@H](OC(=O)c2cc3ccccc3oc2=O)[C@@H](NC(=O)c2ccc(-c3ccccc3)cc2)c2cc(OCCCO)ccc2N1C(=O)Cc1ccc(OC)cc1` here?
The composite z-score was 0.674.

With `C=CCNC(=O)[C@H]1[C@@H]2C(=O)O[C@@H](c3ccccc3)[C@@H](c3ccccc3)N2[C@@H](c2ccc(OCCO)cc2)[C@]12C(=O)N(C(=O)OCCOC)c1ccc(C#CCNC(N)=O)cc12` as the compound, how does the composite z-score read?
The composite z-score was 1.33.

With `O=C1C[C@@](C(=O)NCC(F)(F)F)(c2ccc([N+](=O)[O-])cc2)[C@@H](c2ccc(CO)cc2I)N1CC12CC3CC(CC(C3)C1)C2` as the compound, how does the composite z-score read?
The composite z-score was 0.349.

Which composite z-score does the source give for `COc1cc2c(cc1O)C(C)N(Cc1sc3ccccc3c1Cl)CC2` (stereo not given) here?
The composite z-score was -0.216.

Which composite z-score does the source give for `CCCCCCCCCCC(O)C1C=CC2C(=O)N(C)C(=O)C2N1Nc1ccccc1` (stereo not given) here?
Its composite z-score is 0.504.

With `COC(=O)[C@@]1(Cc2ccccc2)[C@H]2c3cc(C(=O)N(C)C)n(Cc4ccc(Cl)c(C(F)(F)F)c4)c3C[C@H]2CN1C(=O)c1ccccc1` as the compound, how does the composite z-score read?
The composite z-score was 0.636.

For `COC(=O)[C@@]1(Cc2ccc(F)cc2)[C@H]2c3cc(C(=O)N4CCCC4)n(CCc4c[nH]c5cc(F)ccc45)c3C[C@H]2CN1C(=O)c1ccccc1`, which composite z-score is on record?
Its composite z-score is -0.291.

`C=CCNC(=O)[C@@H]1[C@H]2C(=O)O[C@H](c3ccccc3)[C@H](c3ccccc3)N2[C@H](c2ccc(OCCO)cc2)[C@@]12C(=O)Nc1ccc(C#CC3=CCCCC3)cc12` was tested. Which composite z-score did it give?
The composite z-score was 0.803.

How did the composite z-score turn out when `C=CCOC(=O)[C@H]1[C@@H]2C(=O)O[C@@H](c3ccccc3)[C@@H](c3ccccc3)N2[C@@H](c2ccc(OCCOC(=O)[C@H]3C[C@H]4C(=O)NCC(=O)N4[C@H]3c3ccc(O)cc3)cc2)[C@]12C(=O)Nc1ccccc12` was run?
Its composite z-score is 1.05.

Which composite z-score does the source give for `CO[C@H]1O[C@H](CO)[C@@H](OC(=O)Nc2cccc(F)c2)[C@H](OC(=O)c2cc3ccccc3[nH]2)[C@H]1OC(=O)c1cc2ccccc2[nH]1` here?
The composite z-score was -0.009.

`O=C1O[C@@H](c2ccccc2)[C@@H](c2ccccc2)N2[C@@H](c3ccccc3OCCO)[C@]3(C(=O)Nc4ccc(C#CC5(O)CCCCCC5)cc43)[C@@H](C(=O)N3CCCCCCC3)[C@H]12` was tested. Which composite z-score did it give?
Its composite z-score is 5.6.

`CCCCCCc1nc(Cc2cc(OC)c(OC)c(OC)c2)c(C)c2c1[Si](C(C)C)(C(C)C)OC2` was tested. Which composite z-score did it give?
Its composite z-score is 0.18.

Which composite z-score does the source give for `[N-]=[N+]=NCc1ccccc1[C@H]1OC(c2ccc(OCCCO)cc2)=N[C@@]1(CCS(=O)(=O)c1ccccc1)C(=O)O` here?
Its composite z-score is 0.703.

`COc1ccc(NN2C(C(O)c3ccc(F)cc3)C=CC3C(=O)N(C4CCCCC4)C(=O)C32)cc1` (stereo not given) was tested. Which composite z-score did it give?
The composite z-score was 0.297.

With `CC1C2C(CCCO)=CC(C3C(=O)N(C)C(=O)C23)N1Cc1cccc(OC(F)(F)F)c1` (stereo not given) as the compound, how does the composite z-score read?
Its composite z-score is 1.62.

`CCOC(=O)C1=C[C@@H](C(C)(C)C)N(S(=O)(=O)c2ccc(C)cc2)[C@H]1c1ccc(OC)cc1` was tested. Which composite z-score did it give?
Its composite z-score is 1.97.

How did the composite z-score turn out when `Cc1ccc(N2C(=O)c3ccccc3[C@@H](C(=O)NCCN3CCOCC3)[C@@H]2c2ccc(CO)cc2)nc1` was run?
Its composite z-score is -1.3.

How did the composite z-score turn out when `O=C(N1CCOCC1)[C@]1(CCS(=O)(=O)c2ccccc2)N=C(c2ccc(OCCCO)cc2)O[C@@H]1c1ccccc1` was run?
The composite z-score was 2.3.

With `C=CCC(OC(C)=O)[C@@H]1[C@@H](N(Cc2ccc(-c3ccccc3)cc2)C(=O)Cc2ccc(OC)cc2)c2cc(OCCCO)ccc2N1C(=O)Cc1ccc(OC)cc1` (stereo not given in full) as the compound, how does the composite z-score read?
The composite z-score was 0.468.

With `C=C(COC)C(=O)CC[C@H](OC(C)=O)c1ccccc1OCCO` as the compound, how does the composite z-score read?
The composite z-score was 1.59.

How did the composite z-score turn out when `COc1cc(CO)cc(I)c1O[C@H]1C=C(C(=O)NCCO)C[C@@H](N(CCN2CCOCC2)C(=O)C2CCCO2)[C@@H]1O` (stereo not given in full) was run?
The composite z-score was 0.11.

How did the composite z-score turn out when `CC(C)(C)OC(=O)CC[C@@]1(C(N)=O)N=C(c2ccc(OCCCO)cc2)O[C@@H]1c1ccccc1CN=[N+]=[N-]` was run?
Its composite z-score is 1.48.

For `[N-]=[N+]=NCc1ccccc1[C@H]1OC(c2ccc(OCCCO)cc2)=N[C@@]1(Cc1ccccc1N=[N+]=[N-])C(=O)N1CCOCC1`, which composite z-score is on record?
Its composite z-score is 0.506.

With `CN(C)CCCCCCNC(=O)[C@@H]1C[C@@H]2C(=O)N[C@@H](CCCC[N+](C)(C)C)C(=O)N2[C@@H]1c1cccc(OCCO)c1` as the compound, how does the composite z-score read?
Its composite z-score is 2.09.

How did the composite z-score turn out when `CCCCC(=C=CC[C@@H](O)c1ccccc1OCCO)C[C@@H](O)c1ccccn1` was run?
The composite z-score was -0.194.

With `CC1C2C(CCCO)=CC(C3C(=O)N(C(N)=O)C(=O)C23)N1Cc1cccc(OC(F)(F)F)c1` (stereo not given) as the compound, how does the composite z-score read?
Its composite z-score is 1.26.

For `C=CCC(OC(C)=O)[C@@H]1[C@@H](N(Cc2ccc(-c3ccccc3)cc2)C(=O)Cc2ccc(OC)cc2)c2cc(OCCCO)ccc2N1C(=O)c1ccc2ccccc2c1` (stereo not given in full), which composite z-score is on record?
The composite z-score was 0.748.

With `COc1cc(Cc2cc3c(c(-c4ccccc4)n2)[Si](C(C)C)(C(C)C)OC3)cc(OC)c1OC` as the compound, how does the composite z-score read?
Its composite z-score is -0.181.

`O=C1N(Cc2ccccc2)Cc2ccccc2C[C@@]12COC(c1ccc(OCCCO)cc1)=N2` was tested. Which composite z-score did it give?
Its composite z-score is 0.724.
